CDC25B CDK2 inh = human CDC25B-CDK2/CyclinA binding inhibition; z-score (test concentration not listed); HTRF CDC25B-CDK2/CyclinA binding, anti-His/anti-Flag; active compounds read high; P30305+P24941; hit rate 0.72% among 94,000; in the data active means z-score above about 3.2
TAR Tat displ = HIV-1 TAR-Tat binding disruption; AID 1259389; hit rate 0.6% among 100,000; HIV-1 TAR RNA, Tat peptide displacement FRET; active compounds read high; z-score (test concentration not listed); active means z-score of 3 or more in at least 2 runs
* = called active by the depositor; . = no result shown. Shown are actives, neighbours in structure and some others; about 0.9% of the full set was active somewhere.

SMILES	CDC25B CDK2 inh	TAR Tat displ
CCOC(=O)Cn1c(=O)c(OCC)nc2cnccc21	-0.71	0.25
CC(=O)N1N=C(c2cccc(Br)c2)OC1c1ccccc1 (centres undefined)	.	1.37
O=C(O)c1cccc(Nc2cc(N3CCOCC3)c3noc4c3c2C(=O)c2ccccc2-4)c1	-0.18	7*
CC(C)Cn1cc(NC(=O)N(Cc2ccccc2)C(C)C)c2ccccc2c1=O	.	6.6*
Cc1nn(C(C)(C)C)c(OC(=O)COc2ccccc2)c1S(=O)(=O)c1ccccc1	-2.4	.
CCC(O)c1nc2ccccc2n1CCOc1cc(C)ccc1C (centres undefined)	1.16	-0.22
CC1CCCC(NC(=O)C2(C)Cn3c(cc4occc43)C(=O)N2C2CCCC2)C1C (centres undefined)	.	0.67
CCCCCCCCCCCCCC(=O)NCCOS(=O)(=O)O	0.21	.
Nc1ccc(-c2nc3ccc(N)cc3[nH]2)cc1	-1.53	.
O=C1CC(c2ccccc2)=Nc2cccnc2N1	2.56	-2.32
CCc1nnc(SCc2cc(=O)n3ccccc3n2)c2cc3sccc3n12	.	3.3
Cc1ccc(S(=O)(=O)Nc2ccc(-c3cn4ccccc4n3)cc2)cc1	-0.56	3.39
COc1cc(C2CC(=O)N3CN(Cc4ccccc4)CSC3=C2C#N)ccc1O (centres undefined)	4.04*	-0.46
O=C1CSc2ccc(S(=O)(=O)CCC(=O)NC3CCCC3)cc2N1	.	0.86
Cc1nc2ccccc2nc1CSc1ccccc1N	-0.5	0.58
CCOc1ccccc1-c1nn2c(C)nnc2s1	-0.93	-0.64
O=C(CN1C(=O)c2cccc3cccc1c23)NCc1ccccn1	-0.95	0.42
COc1ccc(-c2nc3c(c(=O)[nH]2)Cc2cc(Br)ccc2O3)cc1OC	-1.77	2.44
Cc1cc(-c2ccc(=O)[nH]n2)cc(S(=O)(=O)N2CCN(c3ccccc3)CC2)c1C	.	1.9
N#CC1=C2SCN(Cc3ccccc3)CN2C(=O)CC1c1cccs1 (centres undefined)	5.21*	-0.52
COc1ccc(Br)cc1CNC(=O)c1cnc2scc(C)n2c1=O	.	0.11
Cc1ccc(C(=O)CSc2n[nH]c(-c3ccco3)n2)cc1C	-4.07	14.7*
O=C(O)CCSc1ncnc2c1sc1cccc(F)c12	-0.58	5.38*
Cc1ccc(C2CC(=O)N3CN(c4ccc(CCO)cc4)CSC3=C2C#N)cc1 (centres undefined)	7.11*	-0.54
CC1CN(Cc2c(O)ccc3c(=O)c(-c4ccccc4)c(C(F)(F)F)oc23)CC(C)O1 (centres undefined)	0.01	0.4
SMILES	CDC25B CDK2 inh	TAR Tat displ
COc1c(Cl)c(C)c2c(c1Cl)OC(=O)c1c(C)c(Cl)c(O)c(Cl)c1O2	.	30.2*
COC(=O)C1Cc2cc(OC)c(OC)cc2C(Cc2ccc(OC)c(OC)c2)=N1 (centres undefined)	8.89*	-0.5
Cc1cc(Nc2ccc(N(C)C)cc2)c2cccc(C)c2n1	-0.51	22*
Brc1ccc(C2Nc3cccc4cccc(c34)N2)cc1	-0.51	-0.41
CCOc1ccccc1CN(CCc1ccc2c(c1)OCO2)Cc1cccnc1	-0.39	.
CCc1ccc(S(=O)(=O)Nc2cc(-c3c(O)ccc4ccccc34)c(O)c3ccccc23)cc1	0.58	.
Cc1cc2oc(C(=O)Nc3ccc(S(=O)(=O)Nc4onc(C)c4C)cc3)cc(=O)c2cc1C	-0.43	4.43*
O=C(O)CCCNc1cc(N2CCN(C3CCCCC3)CC2)c2noc3c2c1C(=O)c1ccccc1-3	12.9*	-3.41
CCOCCCNC(=O)c1sc2ncnc(N(C)C3CCCCC3)c2c1C	.	1.49
CCc1ccc(S(=O)(=O)c2nnn3c2nc(NCc2ccco2)c2ccccc23)cc1	-1.61	-0.25
O=C(O[C@@H]1Cc2c(O)cc(O)cc2O[C@@H]1c1ccc(O)c(O)c1)c1cc(O)c(O)c(O)c1	.	29.2*
Cc1cc(Nc2ccc(N3CCN(C)CC3)cc2)nc(C)n1	11.5*	-1.55
CCCc1nc2n(n1)C1(CCCCC1)[C@@H]1CCCC[C@@H]1N2C(=O)C1CC1	0.19	-0.63
O=C(CSc1nnc2ccc3ccccc3n12)NCc1ccco1	-2.06	.
Nc1ccc(-c2nc3ccc(-c4nc5ccc(N)cc5[nH]4)cc3[nH]2)cc1	9.87	.
Cc1ccc(S(=O)(=O)NCCc2csc3nc(-c4cccc(F)c4)nn23)s1	.	-0.51
Cc1cc(C)c2nc(C)cc(Nc3ccc(N(C)C)cc3)c2c1	-2.83	3.65
Cc1nn(-c2nncc(-c3ccc(F)cc3)n2)c2c1C(c1ccc(C(=O)O)cc1)CC(=O)N2 (centres undefined)	-1.99	3.66*
O=C(CN1c2ccccc2NC2=C(C(=O)CCC2)C1c1ccco1)NC1CCCC1 (centres undefined)	.	-9.61
O=C1CCN(c2cc(Nc3ccc(C(=O)O)cc3)c3c4c(onc24)-c2ccccc2C3=O)CC1	14.1	26.7*
CCOC(=O)Cn1c2ccc(Cl)cc2c2nc3ccccc3nc21	19*	0.94
Cc1ccc(S(=O)(=O)Nc2cc(-c3c(O)ccc4ccccc34)c(O)c3ccccc23)cc1	-0.64	.
C[Si](C)(C)OC(=O)/C=C\C(=O)O[Si](C)(C)C	6.07*	.

Source: PubChem BioAssay (Center for Chemical Genomics, University of Michigan)
